Test results published in PubChem BioAssay (NCI).
Compounds without any hit were thinned out: in the full panel of roughly 79,000, 15% have a hit. Active and inactive are the calls of the source. Cut-off read from the data, not from the text of the source: active = growth inhibition above about 70%; inactive = the rest.

Assays:
[1] = NCI Yeast Anticancer Drug Screen. Data for the rad52 strain (AID 147);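 note: 0% = growth of vehicle-treated control cultures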; details: S. cerevisiae rad52 mutant growth inhibition, active compounds read high
How it was run: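 Inhibition of yeast growth, referenced to vehicle controls, was the measured output for a strain with defective DNA damage repair.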

[2] = NCI Yeast Anticancer Drug Screen. Data for the wt1 strain (AID 149);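 note: 0% = growth of vehicle-treated wt1 cultures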; details: S. cerevisiae wt1 strain (SPY 50644) growth inhibition, active compounds read high
How it was run: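 Yeast wt1 strain exposed to compounds; growth inhibition measured relative to vehicle-treated controls.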

[3] = NCI Yeast Anticancer Drug Screen. Data for the rad50EPP+ strain (AID 151);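 note: 0% = growth of vehicle-treated control cultures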; details: S. cerevisiae rad50 mutant strain, active compounds read high
How it was run: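 Genetically defined yeast (rad50EPP+, DNA damage repair alteration) is grown with compound, and inhibition of growth is expressed relative to vehicle-treated controls.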

[4] = NCI Yeast Anticancer Drug Screen. Data for the rad50 strain (AID 155);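 note: 0% = growth of vehicle-only cultures of the same strain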; details: S. cerevisiae rad50 strain growth inhibition, active compounds read high
How it was run: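 Yeast carrying a defined DNA repair defect were exposed to test compounds, and growth was compared with vehicle-treated controls to give percent inhibition.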

[5] = NCI Yeast Anticancer Drug Screen. Data for the mec2-1 strain (AID 157); details: S. cerevisiae mec2-1 strain, active compounds read high
How it was run: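 Each compound was tested on mec2-1 yeast, a strain altered in DNA damage repair or cell cycle control. Growth inhibition is reported relative to vehicle.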

[6] = NCI Yeast Anticancer Drug Screen. Data for the rad14 strain (AID 159);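 note: 0% = growth of vehicle-treated control cultures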; details: S. cerevisiae rad14 strain growth inhibition, active compounds read high
How it was run: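 Yeast cells carrying a defined DNA-repair defect were exposed to compounds, and growth inhibition was calculated relative to vehicle-treated control cultures.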

[7] = NCI Yeast Anticancer Drug Screen. Data for the sgs1 mgt1 strain (AID 161);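 note: 0% = growth of cultures given vehicle only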; details: S. cerevisiae sgs1 mgt1 strain, active compounds read high
How it was run: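 Test agents were incubated with a DNA-repair-mutant yeast strain. Growth was then read and compared against vehicle-treated controls.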

[8] = NCI Yeast Anticancer Drug Screen. Data for the CLN2oe strain (AID 163);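 note: 0% = growth of vehicle-only control cultures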; details: S. cerevisiae CLN2oe strain, active compounds read high
How it was run: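 First, the altered yeast strain was treated with each compound; second, its growth was measured; finally, inhibition was derived by comparison with vehicle controls.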

[9] = NCI Yeast Anticancer Drug Screen. Data for the cln2 rad14 strain (AID 165);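 note: 0% = growth equal to vehicle treated cultures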; details: S. cerevisiae cln2 rad14 strain, active compounds read high
How it was run: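 Test compounds were added to cln2 rad14 yeast cultures; inhibition of growth was then determined by comparison with vehicle treatment.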

[10] = NCI Yeast Anticancer Drug Screen. Data for the bub3 strain (AID 167); details: S. cerevisiae bub3 mutant strain, active compounds read high
How it was run: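 Compounds were applied to a genetically altered yeast strain carrying a cell-cycle control defect. Growth inhibition was scored against vehicle-treated controls.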

[11] = NCI Yeast Anticancer Drug Screen. Data for the mlh1 strain (AID 171);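 note: 0% = growth of vehicle-treated control cultures of the same strain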; details: S. cerevisiae mlh1 strain growth inhibition, active compounds read high
How it was run: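 Inhibition values reflect reduced yeast growth in the presence of compound, referenced to vehicle controls, using a strain chosen for its alteration in DNA repair or cell cycle control.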

[12] = NCI Yeast Anticancer Drug Screen. Data for the sgs1 strain (AID 173);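 note: 0% = growth of vehicle-only control cultures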; details: S. cerevisiae sgs1 mutant, active compounds read high
How it was run: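 Vehicle-treated cultures served as reference for growth inhibition of a yeast strain altered in DNA damage repair or cell cycle control after compound exposure.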

[13] = NCI Yeast Anticancer Drug Screen. Data for the mlh1 rad18 strain (AID 175); details: S. cerevisiae mlh1 rad18 strain growth inhibition, active compounds read high
How it was run: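 Inhibition values reflect reduced growth of mutant yeast versus vehicle-treated controls following compound exposure; the mutations affect DNA damage repair.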

[14] = NCI Yeast Anticancer Drug Screen. Data for the rad18 strain (AID 177); details: S. cerevisiae rad18 mutant growth inhibition, active compounds read high
How it was run: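 Steps: expose repair-mutant yeast to compound; measure growth; express as inhibition relative to vehicle control.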

[15] = NCI Yeast Anticancer Drug Screen. Data for the wt2 strain (AID 169);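 note: 0% = growth of vehicle-treated yeast cultures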; details: S. cerevisiae wt2 strain growth inhibition, active compounds read high
How it was run: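 The panel's yeast strains carry defined changes in DNA repair or cell cycle genes. Each strain is grown with compound, and growth loss is scored relative to vehicle.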

[16] = at 5.0 µM (retest, dose inferred, filed as 0.5)
[17] = at 50.0 µM (retest, dose inferred, filed as 5.0)

Measured: growth inhibition

Cc1cc(NCCCN(C)C)c2ccc3c(ccc4c(NCCCN(C)C)cc(C)nc43)c2n1
active: [4]; [17] 90% | [7]; [17] 81% | [13]; [17] 85%
inactive: [1]; at 1.2 µM 6% | [1]; at 3.7 µM 21% | [1]; at 11.0 µM 17% | [1]; at 33.0 µM 19% | [1]; at 100.0 µM 47% | [2]; at 1.2 µM 22% | [2]; at 3.7 µM 18% | [2]; at 11.0 µM 15% | [2]; at 33.0 µM 9% | [2]; at 100.0 µM 27% | [3]; at 1.2 µM 6% | [3]; at 3.7 µM 6% | [3]; at 11.0 µM 11% | [3]; at 33.0 µM -26% | [3]; at 100.0 µM 22% | [4]; at 1.2 µM 21% | [4]; at 3.7 µM 17% | [4]; [16] 11% | [4]; at 11.0 µM 17% | [4]; at 33.0 µM 21% | [4]; at 50.0 µM 55.9% | [4]; at 100.0 µM 59% | [5]; at 1.2 µM 7% | [5]; at 3.7 µM 15% | [5]; [16] 5% | [5]; at 11.0 µM 11% | [5]; at 33.0 µM 12% | [5]; [17] 31% | [5]; at 50.0 µM 25.6% | [5]; at 100.0 µM 35% | [6]; at 1.2 µM 2% | [6]; at 3.7 µM 3% | [6]; at 11.0 µM 15% | [6]; at 33.0 µM 22% | [6]; at 100.0 µM 58% | [7]; [16] 7% | [7]; at 50.0 µM 18.6% | [8]; at 1.2 µM -7% | [8]; at 3.7 µM -4% | [8]; at 11.0 µM -1% | [8]; at 33.0 µM 17% | [8]; at 100.0 µM 52% | [9]; [16] 8% | [9]; [17] 57% | [9]; at 50.0 µM 19.1% | [10]; at 1.2 µM 1% | [10]; at 3.7 µM 11% | [10]; [16] 1% | [10]; at 11.0 µM 9% | [10]; at 33.0 µM 5% | [10]; [17] 31% | [10]; at 50.0 µM 11.3% | [10]; at 100.0 µM 22% | [11]; at 1.2 µM 15% | [11]; at 3.7 µM 18% | [11]; at 11.0 µM 23% | [11]; at 33.0 µM 25% | [11]; at 100.0 µM 37% | [12]; at 1.2 µM 3% | [12]; at 3.7 µM 10% | [12]; at 11.0 µM 7% | [12]; at 33.0 µM 8% | [12]; at 100.0 µM 46% | [13]; [16] 10% | [13]; at 50.0 µM 9.8% | [14]; at 1.2 µM 10% | [14]; at 3.7 µM 4% | [14]; at 11.0 µM 2% | [14]; at 33.0 µM -8% | [14]; at 100.0 µM 34%

Cc1ccc2nc(N/N=C/c3ccc(C)s3)cc(C)c2c1
active: [1]; at 33.0 µM 98% | [1]; at 100.0 µM 98% | [2]; at 33.0 µM 99% | [2]; at 100.0 µM 94% | [3]; at 100.0 µM 70% | [4]; at 33.0 µM 99% | [4]; [17] 98% | [4]; at 50.0 µM 89.7% | [4]; at 100.0 µM 93% | [5]; at 33.0 µM 99% | [5]; [17] 99% | [5]; at 50.0 µM 92.7% | [5]; at 100.0 µM 96% | [6]; at 33.0 µM 99% | [6]; at 100.0 µM 98% | [7]; at 50.0 µM 91.8% | [9]; at 50.0 µM 90.8% | [10]; at 33.0 µM 99% | [10]; at 50.0 µM 91.7% | [10]; at 100.0 µM 95% | [15]; at 33.0 µM 99% | [15]; at 100.0 µM 96% | [11]; at 33.0 µM 99% | [11]; at 100.0 µM 99% | [12]; at 33.0 µM 99% | [12]; at 100.0 µM 93% | [13]; [17] 98% | [13]; at 50.0 µM 91.2% | [14]; at 33.0 µM 99% | [14]; at 100.0 µM 93%
inactive: [1]; at 1.2 µM -26% | [1]; at 3.7 µM -40% | [1]; at 11.0 µM -47% | [2]; at 1.2 µM -27% | [2]; at 3.7 µM -18% | [2]; at 11.0 µM 1% | [3]; at 1.2 µM -15% | [3]; at 3.7 µM -5% | [3]; at 11.0 µM 2% | [3]; at 33.0 µM 44% | [4]; at 1.2 µM -2% | [4]; at 3.7 µM -22% | [4]; [16] 22% | [4]; at 11.0 µM -1% | [5]; at 1.2 µM -23% | [5]; at 3.7 µM -17% | [5]; [16] 12% | [5]; at 11.0 µM -19% | [6]; at 1.2 µM -32% | [6]; at 3.7 µM -18% | [6]; at 11.0 µM 0% | [7]; [16] 10% | [7]; [17] 9% | [9]; [16] 17% | [9]; [17] -18% | [10]; at 1.2 µM -6% | [10]; at 3.7 µM 5% | [10]; [16] 7% | [10]; at 11.0 µM 15% | [10]; [17] -10% | [15]; at 1.2 µM 9% | [15]; at 3.7 µM 6% | [15]; at 11.0 µM 30% | [11]; at 1.2 µM -18% | [11]; at 3.7 µM -28% | [11]; at 11.0 µM -10% | [12]; at 1.2 µM -12% | [12]; at 3.7 µM -19% | [12]; at 11.0 µM -1% | [13]; [16] 31% | [14]; at 1.2 µM -8% | [14]; at 3.7 µM -1% | [14]; at 11.0 µM 2%
